From the supplement of paper PMC10849652
The full data set covers some 7,900 targets. This sample favours those with a hit. About 0.6% of all pairs of compound and target were hits. A number with no mark means an inactive call.

Legend:
Assay in all cases: log2 fold change, soluble protein after heating vs DMSO (PISA); higher = thermal stabilisation; K562 cells, 10 uM, 30 min; active = over 0.2 and 3.5 SD of the protein, either way, in both replicates (recomputed)
erlotinib = compound: C#Cc1cccc(Nc2ncnc3cc(OCCOC)c(OCCOC)cc23)c1 [erlotinib]
Procedure, shortened: (§1)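 Soluble protein was quantified by TMTpro 16plex LC-MS/MS after channel sums were equalised. It was obtained as the supernatant after 21,000xg for 90 min from pooled aliquots of K562 cells (2×10^6 cells/mL, 10 μM compound, 30 min) heated for 3 min across 48°C-58°C and extracted in PBS with 0.5% NP-40 at 4°C. Thermal stability values are relative to control samples and come from duplicates. They are given as log2 fold changes.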

[1] = compound: C/C(=N\NC(=O)C1=CC(=CC=C1)S(=O)(=O)N2CCOCC2)/C3=C(C=CC(=C3)Cl)O
Procedure, shortened: as §1

[2] = compound: C1=CC(=C(C=C1Cl)C2=NC3=NC=CN=C3C(=N2)NC4=CC=NC=C4)F
Procedure, shortened: as §1

[3] = compound: C1=CC(=CC=C1C2=NC3=C(N2)C=C(C=C3)C(=O)N)OC4=CC=C(C=C4)Cl
Procedure, shortened: as §1

[4] = compound: C1=CC2=C(C=CC(=C2)/C=C\3/C(=O)NC(=NCC4=CC=CS4)S3)N=C1
Procedure, shortened: as §1

[5] = compound: C1=CC2=NC=CN=C2C=C1/C=C/3\C(=O)NC(=O)S3
Procedure, shortened: as §1

[6] = compound: C1=CC=C(C=C1)C2=NC(=C(N2)C3=CC=NC=C3)C4=CC(=C(C=C4)Cl)O
Procedure, shortened: as §1

[7] = compound: C1=CC=C2C(=C1)C3=NNC4=CC=CC(=C43)C2=O
Procedure, shortened: as §1

[8] = compound: C1CCN(C1)C(=O)NC2=CC=CC(=C2)NC3=NC=C(C(=N3)NCCC4=CN=CN4)Br
Procedure, shortened: as §1

[9] = compound: C1CN(CCC1(CC2=CC=C(C=C2)Cl)N)C3=NC=NC4=C3C=CN4
Procedure, shortened: as §1

IRAK-1-4 Inhibitor I = compound: C1COCCN1CCN2C3=CC=CC=C3N=C2NC(=O)C4=CC(=CC=C4)[N+](=O)[O-] [IRAK-1-4 Inhibitor I]
Procedure, shortened: as §1

ibrutinib = compound: C=CC(=O)N1CCC[C@@H](n2nc(-c3ccc(Oc4ccccc4)cc3)c3c(N)ncnc32)C1 [ibrutinib]
Procedure, shortened: as §1

[10] = compound: CC(=O)c1cnc2ccc(-c3cc(Cl)c(O)c(Cl)c3)nc2c1N[C@H]1CC[C@H](CN(C)C)CC1
Procedure, shortened: as §1

ralimetinib = compound: CC(C)(C)Cn1c(N)nc2ccc(-c3[nH]c(C(C)(C)C)nc3-c3ccc(F)cc3)nc21 [ralimetinib]
Procedure, shortened: as §1

[11] = compound: CC(C)(O)CC(=O)NCCn1ccc2ncnc(Nc3ccc(Oc4cccc(C(F)(F)F)c4)c(Cl)c3)c21
Procedure, shortened: as §1

[12] = compound: CC(C)C1=C2N=C(C=C(N2N=C1)NCC3=CC=CC=C3)NCCCCCCN
Procedure, shortened: as §1

[13] = compound: CC(C)C[C@@H](C=O)NC(=O)[C@H](CC(C)C)NC(=O)[C@H](CC(C)C)NC(=O)OCc1ccccc1
Procedure, shortened: as §1

pinometostat = compound: CC(C)N(C[C@H]1O[C@@H](n2cnc3c(N)ncnc32)[C@H](O)[C@@H]1O)[C@H]1C[C@@H](CCc2nc3cc(C(C)(C)C)ccc3[nH]2)C1 [pinometostat]
Procedure, shortened: as §1

[14] = compound: CC1=C(C(CC(=O)N1)C2=CC=C(C=C2)C(F)(F)F)C(=O)NC3=C(C=C4C(=C3)C=NN4)F
Procedure, shortened: as §1

[15] = compound: CC1=C(C2=C(C=C1)C(=O)C3=CC=CC=C3N2CCCN)C
Procedure, shortened: as §1

Chain of UniProt Q9C0E8 (Q9C0E8 whole entry, looked up): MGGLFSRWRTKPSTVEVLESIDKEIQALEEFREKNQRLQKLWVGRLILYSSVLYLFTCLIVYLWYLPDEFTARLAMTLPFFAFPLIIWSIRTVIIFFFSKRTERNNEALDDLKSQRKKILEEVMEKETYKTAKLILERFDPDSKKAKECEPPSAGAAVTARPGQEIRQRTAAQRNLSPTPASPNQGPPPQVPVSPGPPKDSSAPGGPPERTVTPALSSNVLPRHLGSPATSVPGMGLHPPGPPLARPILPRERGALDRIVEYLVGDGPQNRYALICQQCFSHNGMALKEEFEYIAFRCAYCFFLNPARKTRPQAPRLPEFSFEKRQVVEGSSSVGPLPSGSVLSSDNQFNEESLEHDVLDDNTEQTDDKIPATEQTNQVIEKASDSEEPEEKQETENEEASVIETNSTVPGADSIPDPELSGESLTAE
Chain of UniProt Q92615 (Q92615 whole entry, looked up): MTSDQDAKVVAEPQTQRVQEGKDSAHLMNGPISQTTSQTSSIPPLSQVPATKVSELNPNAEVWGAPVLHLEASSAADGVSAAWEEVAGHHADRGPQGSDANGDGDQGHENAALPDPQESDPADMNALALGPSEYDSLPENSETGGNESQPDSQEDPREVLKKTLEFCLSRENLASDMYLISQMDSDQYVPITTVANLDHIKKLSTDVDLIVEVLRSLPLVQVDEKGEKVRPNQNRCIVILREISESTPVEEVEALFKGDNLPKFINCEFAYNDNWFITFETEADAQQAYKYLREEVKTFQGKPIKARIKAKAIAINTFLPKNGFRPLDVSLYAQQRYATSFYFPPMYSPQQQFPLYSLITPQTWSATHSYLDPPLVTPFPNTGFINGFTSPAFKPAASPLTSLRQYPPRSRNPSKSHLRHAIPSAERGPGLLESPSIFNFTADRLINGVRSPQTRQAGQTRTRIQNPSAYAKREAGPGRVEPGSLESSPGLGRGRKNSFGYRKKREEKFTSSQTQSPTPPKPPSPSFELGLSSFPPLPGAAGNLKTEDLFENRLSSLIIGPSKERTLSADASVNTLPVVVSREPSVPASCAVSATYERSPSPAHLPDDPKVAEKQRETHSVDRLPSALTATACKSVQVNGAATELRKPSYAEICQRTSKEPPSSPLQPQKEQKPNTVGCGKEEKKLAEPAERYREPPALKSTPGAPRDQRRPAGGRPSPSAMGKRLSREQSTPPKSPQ
Chain of UniProt Q8N108 (Q8N108 whole entry, looked up): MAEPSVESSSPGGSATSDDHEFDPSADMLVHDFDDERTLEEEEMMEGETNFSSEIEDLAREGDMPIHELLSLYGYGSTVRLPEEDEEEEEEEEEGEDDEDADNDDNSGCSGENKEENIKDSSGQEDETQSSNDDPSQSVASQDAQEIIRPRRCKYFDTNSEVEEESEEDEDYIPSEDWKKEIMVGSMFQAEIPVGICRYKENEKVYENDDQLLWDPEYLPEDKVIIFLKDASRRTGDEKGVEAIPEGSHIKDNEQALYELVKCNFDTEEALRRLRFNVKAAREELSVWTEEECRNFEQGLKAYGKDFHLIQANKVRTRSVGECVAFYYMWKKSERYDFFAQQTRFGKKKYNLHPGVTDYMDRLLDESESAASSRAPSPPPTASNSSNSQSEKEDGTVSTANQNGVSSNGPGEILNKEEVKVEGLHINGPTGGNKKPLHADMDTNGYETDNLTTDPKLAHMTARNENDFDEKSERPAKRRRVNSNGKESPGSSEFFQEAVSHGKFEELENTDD
Chain of UniProt Q9Y6R4 (Q9Y6R4 whole entry, looked up): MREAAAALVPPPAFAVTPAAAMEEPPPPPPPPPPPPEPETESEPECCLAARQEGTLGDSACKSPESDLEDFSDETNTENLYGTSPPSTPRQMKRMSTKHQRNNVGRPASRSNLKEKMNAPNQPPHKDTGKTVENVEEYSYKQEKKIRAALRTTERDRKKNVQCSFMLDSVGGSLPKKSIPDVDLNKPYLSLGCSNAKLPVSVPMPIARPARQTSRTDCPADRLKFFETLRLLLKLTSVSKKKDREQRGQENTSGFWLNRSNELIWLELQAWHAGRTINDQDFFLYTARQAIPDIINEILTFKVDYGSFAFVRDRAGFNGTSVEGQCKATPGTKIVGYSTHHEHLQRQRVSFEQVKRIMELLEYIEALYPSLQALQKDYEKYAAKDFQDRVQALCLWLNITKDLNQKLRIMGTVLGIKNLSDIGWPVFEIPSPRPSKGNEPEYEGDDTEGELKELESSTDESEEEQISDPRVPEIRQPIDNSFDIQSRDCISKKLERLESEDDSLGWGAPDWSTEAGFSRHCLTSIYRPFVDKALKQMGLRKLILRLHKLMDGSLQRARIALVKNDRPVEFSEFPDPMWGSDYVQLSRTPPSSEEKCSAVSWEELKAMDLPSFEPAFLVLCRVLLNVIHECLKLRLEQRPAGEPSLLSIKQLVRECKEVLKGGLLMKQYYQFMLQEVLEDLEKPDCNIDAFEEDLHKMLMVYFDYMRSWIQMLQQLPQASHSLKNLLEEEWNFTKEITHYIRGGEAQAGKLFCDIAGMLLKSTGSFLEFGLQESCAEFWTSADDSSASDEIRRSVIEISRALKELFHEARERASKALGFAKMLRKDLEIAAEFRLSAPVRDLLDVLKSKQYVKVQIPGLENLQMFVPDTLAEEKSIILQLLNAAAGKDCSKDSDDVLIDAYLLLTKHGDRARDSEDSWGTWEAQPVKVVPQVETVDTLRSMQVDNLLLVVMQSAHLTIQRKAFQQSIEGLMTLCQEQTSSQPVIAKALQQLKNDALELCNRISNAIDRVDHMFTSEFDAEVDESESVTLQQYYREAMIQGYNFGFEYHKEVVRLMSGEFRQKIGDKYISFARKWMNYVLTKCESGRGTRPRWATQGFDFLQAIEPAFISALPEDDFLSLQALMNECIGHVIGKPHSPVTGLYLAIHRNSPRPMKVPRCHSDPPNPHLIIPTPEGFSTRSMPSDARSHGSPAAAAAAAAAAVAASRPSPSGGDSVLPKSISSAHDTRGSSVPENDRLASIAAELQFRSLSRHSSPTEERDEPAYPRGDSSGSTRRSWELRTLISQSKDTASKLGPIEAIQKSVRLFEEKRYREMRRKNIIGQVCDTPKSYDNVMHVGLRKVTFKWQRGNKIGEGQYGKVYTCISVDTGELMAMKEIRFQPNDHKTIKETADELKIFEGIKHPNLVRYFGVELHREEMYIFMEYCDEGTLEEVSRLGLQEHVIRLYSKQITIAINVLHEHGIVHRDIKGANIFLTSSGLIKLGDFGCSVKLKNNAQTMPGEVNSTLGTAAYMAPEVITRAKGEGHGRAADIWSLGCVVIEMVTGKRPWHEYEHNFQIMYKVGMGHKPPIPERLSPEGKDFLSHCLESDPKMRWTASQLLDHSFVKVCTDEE
Chain of UniProt P49006 (P49006 whole entry, looked up): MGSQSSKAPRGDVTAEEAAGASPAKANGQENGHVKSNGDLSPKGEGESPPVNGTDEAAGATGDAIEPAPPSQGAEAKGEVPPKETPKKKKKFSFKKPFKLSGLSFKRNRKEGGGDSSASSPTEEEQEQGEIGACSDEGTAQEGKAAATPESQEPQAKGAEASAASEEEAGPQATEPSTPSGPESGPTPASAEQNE
Chain of UniProt Q15648 (Q15648 whole entry, looked up): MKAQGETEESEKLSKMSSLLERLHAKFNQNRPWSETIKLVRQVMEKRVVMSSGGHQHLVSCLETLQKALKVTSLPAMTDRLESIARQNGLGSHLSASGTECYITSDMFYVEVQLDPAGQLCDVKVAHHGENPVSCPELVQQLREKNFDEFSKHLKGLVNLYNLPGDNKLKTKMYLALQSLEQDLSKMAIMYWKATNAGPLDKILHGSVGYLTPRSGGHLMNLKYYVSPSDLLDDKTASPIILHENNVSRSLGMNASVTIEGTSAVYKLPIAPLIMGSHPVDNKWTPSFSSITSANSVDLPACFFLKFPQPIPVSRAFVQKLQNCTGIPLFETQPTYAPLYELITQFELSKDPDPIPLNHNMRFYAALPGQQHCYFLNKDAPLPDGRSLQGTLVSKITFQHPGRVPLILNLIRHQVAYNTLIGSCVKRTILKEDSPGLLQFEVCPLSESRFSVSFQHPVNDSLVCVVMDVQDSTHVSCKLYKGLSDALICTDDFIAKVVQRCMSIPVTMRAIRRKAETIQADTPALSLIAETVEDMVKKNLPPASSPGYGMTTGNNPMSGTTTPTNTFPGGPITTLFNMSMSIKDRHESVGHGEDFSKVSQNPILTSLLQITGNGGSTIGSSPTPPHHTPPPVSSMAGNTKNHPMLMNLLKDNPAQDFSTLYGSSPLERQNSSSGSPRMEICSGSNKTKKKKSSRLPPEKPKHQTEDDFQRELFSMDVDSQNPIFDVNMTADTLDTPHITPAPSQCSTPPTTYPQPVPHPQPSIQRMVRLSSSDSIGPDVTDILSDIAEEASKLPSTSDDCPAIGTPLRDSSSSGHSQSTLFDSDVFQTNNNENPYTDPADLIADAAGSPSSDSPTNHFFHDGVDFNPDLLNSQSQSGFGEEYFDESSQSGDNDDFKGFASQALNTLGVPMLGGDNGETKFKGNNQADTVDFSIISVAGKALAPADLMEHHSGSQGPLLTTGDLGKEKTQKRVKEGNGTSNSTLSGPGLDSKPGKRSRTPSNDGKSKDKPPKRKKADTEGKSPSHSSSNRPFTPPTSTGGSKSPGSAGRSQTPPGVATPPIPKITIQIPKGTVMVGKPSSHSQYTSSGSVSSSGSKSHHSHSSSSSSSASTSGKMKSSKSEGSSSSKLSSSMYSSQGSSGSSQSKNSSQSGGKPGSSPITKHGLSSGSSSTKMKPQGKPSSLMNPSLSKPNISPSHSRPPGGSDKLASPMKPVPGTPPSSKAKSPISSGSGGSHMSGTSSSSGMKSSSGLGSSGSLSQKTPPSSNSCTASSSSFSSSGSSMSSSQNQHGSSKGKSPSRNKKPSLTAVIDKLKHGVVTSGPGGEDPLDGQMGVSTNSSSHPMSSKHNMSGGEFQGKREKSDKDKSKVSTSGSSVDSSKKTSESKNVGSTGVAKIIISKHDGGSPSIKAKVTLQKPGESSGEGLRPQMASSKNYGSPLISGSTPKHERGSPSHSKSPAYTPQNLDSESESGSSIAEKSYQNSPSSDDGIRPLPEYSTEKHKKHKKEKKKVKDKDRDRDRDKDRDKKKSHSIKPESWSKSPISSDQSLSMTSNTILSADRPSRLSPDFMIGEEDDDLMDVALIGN

Target | log2 fold change (erlotinib) | log2 fold change [1] | log2 fold change [2] | log2 fold change [3] | log2 fold change [4] | log2 fold change [5] | log2 fold change [6] | log2 fold change [7] | log2 fold change [8] | log2 fold change [9] | log2 fold change (IRAK-1-4 Inhibitor I) | log2 fold change (ibrutinib) | log2 fold change [10] | log2 fold change (ralimetinib) | log2 fold change [11] | log2 fold change [12] | log2 fold change [13] | log2 fold change (pinometostat) | log2 fold change [14] | log2 fold change [15]
IMMT isoform 4 (UniProt Q16891) | -0.027 | 0.026 | 0.057 | -0.006 | -0.021 | 0.011 | 0.012 | 0.001 | 0.012 | -0.013 | 0.037 | -0.005 | -0.015 | -0.044 | -0.035 | -0.179 | -0.013 | -0.013 | 0.017 | 0.01
ILRUN (UniProt Q9H6K1) | -0.009 | 0.069 | -0.033 | 0.027 | 0.075 | 0.043 | -0.06 | -0.063 | 0.028 | 0.041 | 0.031 | 0.044 | -0.011 | -0.004 | -0.035 | -0.148 | 0.027 | -0.06 | 0.031 | -0.055
MFN2 (UniProt O95140) | 0.027 | 0.049 | 0.007 | -0.001 | 0.026 | 0.008 | 0.041 | -0.003 | -0.016 | -0.019 | -0.033 | 0.03 | -0.055 | -0.014 | 0.009 | -0.479 (active) | 0.032 | -0.017 | -0.022 | 0.049
LMNA (UniProt P02545) | -0.025 | 0.116 | 0.009 | -0.106 | -0.031 | 0.035 | -0.049 | -0.171 | -0.086 | 0.013 | 0.006 | -0.023 | -0.18 | -0.058 | 0.115 | 0.076 | 0 | -0.057 | 0.005 | -0.017
KTN1 (UniProt Q86UP2) | -0.013 | -0.007 | -0.05 | -0.08 | 0.058 | -0.006 | -0.04 | -0.032 | -0.028 | -0.129 | -0.066 | -0.029 | 0.065 | 0.098 | 0 | -0.343 (active) | 0.072 | 0.102 | -0.019 | 0.071
LARP4B (UniProt Q92615) | -0.016 | 0.032 | -0.042 | 0.017 | -0.057 | -0.03 | 0.063 | -0.06 | -0.013 | -0.042 | -0.122 | 0.007 | -0.048 | 0.135 | 0.018 | -0.213 | 0.002 | 0.143 | 0 | 0.034
LNPK (UniProt Q9C0E8) | 0.011 | -0.028 | 0.05 | 0 | -0.018 | 0.058 | 0 | -0.02 | 0.007 | 0.089 | 0.041 | 0.013 | 0.004 | -0.019 | 0.016 | 0.05 | -0.011 | -0.01 | 0.016 | -0.035
MAP3K4 isoform 2 (UniProt Q9Y6R4) | -0.027 | 0.019 | 0.036 | -0.023 | 0.039 | -0.017 | -0.023 | -0.031 | 0.034 | 0.07 | 0.049 | 0 | 0.198 | 0.007 | -0.014 | -0.027 | -0.023 | 0.014 | -0.033 | 0.002
KLHDC4 (UniProt Q8TBB5) | -0.066 | -0.075 | -0.174 | -0.013 | 0.077 | -0.123 | -0.081 | 0.07 | -0.113 | 0.119 | -0.008 | -0.011 | -0.008 | 0.062 | 0.002 | 0.065 | 0.017 | 0.199 | -0.123 | 0.159
LDLR (UniProt P01130) | -0.035 | 0.003 | -0.04 | 0.03 | -0.018 | 0.025 | 0.011 | -0.113 | 0.025 | 0.051 | 0.03 | -0.015 | -0.106 | -0.025 | 0.072 | -0.009 | 0.171 | -0.011 | 0.019 | -0.058
MED1 (UniProt Q15648) | -0.022 | -0.011 | -0.118 | -0.001 | 0.04 | 0.043 | -0.03 | -0.043 | 0.016 | -0.025 | -0.049 | 0.002 | -0.28 (active) | 0.032 | -0.008 | -0.106 | 0.033 | 0.189 | 0.019 | 0.027
MARCKSL1 (UniProt P49006) | -0.001 | 0.072 | -0.047 | -0.02 | -0.031 | -0.039 | -0.015 | -0.063 | -0.005 | 0.039 | 0.041 | 0 | -0.039 | -0.069 | 0.106 | 0.006 | -0.034 | -0.017 | -0.031 | 0.028
KSR1 (UniProt Q8IVT5) | 0.082 | 0.004 | 0.044 | -0.044 | 0.162 | 0.058 | 0.185 | -0.106 | -0.088 | 0.058 | -0.07 | -0.084 | -0.807 (active) | 0.065 | -0.231 | -0.085 | 0.085 | 0.035 | 0.011 | 0.044
KPNA1 (UniProt P52294) | -0.042 | 0.09 | -0.053 | -0.037 | -0.011 | 0.009 | 0.035 | -0.061 | -0.032 | -0.07 | -0.046 | -0.073 | 0.062 | 0.089 | -0.022 | 0.084 | 0.123 | 0.071 | -0.05 | -0.26 (active)
MIEF1 (UniProt Q9NQG6) | 0.009 | 0.03 | 0.104 | 0.021 | 0.072 | 0.001 | 0.025 | -0.027 | -0.028 | -0.021 | 0.056 | -0.003 | -0.016 | -0.07 | -0.183 | -0.247 | -0.034 | -0.038 | -0.085 | 0.112
MIER1 isoform 12 (UniProt Q8N108) | 0.399 (active) | 0.009 | 0.016 | -0.031 | 0.024 | 0.014 | 0.001 | 0.02 | -0.06 | 0.028 | 0.055 | -0.012 | -0.035 | 0.033 | -0.021 | -0.062 | 0.03 | -0.013 | 0.027 | -0.122
